From PubChem BioAssay AID1578 (Sanford-Burnham Center for Chemical Genomics, 2009)
Among all 290,000 compounds or so, about 3,000 (1%) were called active. This excerpt belongs to a sample that is enriched for actives. Values without a mark were called inactive. Cut-off read from the data, not from the text of the source: active = inhibition mostly above about 36% (no sharp cut-off); inactive = mostly below about 34%.

Test: inhibition of NOD1-driven NF-kB reporter – cell-based, luminescence, uHTS, primary screen (AID 1578);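 note: HEK-293T reporter cells stimulated with the NOD1 agonist gamma-tri-DAP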
Settings: NOD1-driven NF-kB luciferase reporter cells, at 4 µM, hits give high values

**Q.** For `Cc1ccc(CSc2nn3c(=O)c(C)nnc3s2)cc1`, which inhibition is on record?
**A.** The inhibition was -32.1%.

**Q.** Which inhibition does the source give for `C/C(=N\Nc1ccc(Cl)cc1)c1ccccn1` here?
**A.** The inhibition was -119%.

**Q.** Which inhibition does the source give for `Cc1cc(OCC(=O)NCCN2CCOCC2)cc(C)c1Br` here?
**A.** Its inhibition is -62.5%.

**Q.** Which inhibition does the source give for `CCn1cc(C(=O)NCc2ccc3c(c2)OCO3)c(=O)c2cc(F)c(N3CCN(C(=O)c4ccco4)CC3)cc21` here?
**A.** Its inhibition is 82.7% (active).

**Q.** Which inhibition does the source give for `COc1ccc2c(c1)C(C)=CC(C)(C)N2S(=O)(=O)c1ccc(NC(C)=O)cc1` here?
**A.** The inhibition was 31.4%.

**Q.** Which inhibition does the source give for `C/C(=N\NC(=O)C1CC1)c1cccs1` here?
**A.** The inhibition was -17.5%.

**Q.** For `Cc1cc(OCC(=O)N2CCN(c3ccccc3)CC2)c2c(C)cc(=O)oc2c1`, which inhibition is on record?
**A.** Its inhibition is -49.6%.

**Q.** Which inhibition does the source give for `Cc1cc(/C=N/Nc2ccc([N+](=O)[O-])cn2)c(C)n1-c1ccccc1` here?
**A.** The inhibition was -31.3%.

**Q.** For `CCCC(c1nnnn1C(C)(C)C)N1CCN(c2ccccc2)CC1` (centres undefined), which inhibition is on record?
**A.** Its inhibition is -12.7%.

**Q.** With `COc1ccc(NC(=O)c2cc(S(=O)(=O)N(Cc3ccccc3)c3ccccc3)ccc2Cl)cn1` as the compound, how does the inhibition read?
**A.** The inhibition was 10.8%.

**Q.** With `O=S(=O)(Nc1cccc(-c2cn3cccnc3n2)c1)c1ccccc1` as the compound, how does the inhibition read?
**A.** The inhibition was 36.4%.

**Q.** Which inhibition does the source give for `CCOC(=O)c1c(C)[nH]c(C(=O)COC(=O)c2ccccn2)c1C` here?
**A.** The inhibition was 1%.

**Q.** With `COc1ccccc1CNC(=O)CSc1n[nH]c(N)n1` as the compound, how does the inhibition read?
**A.** Its inhibition is -8.6%.

**Q.** With `Nc1nonc1C(=O)NCCNC(=O)c1cccc(Cl)c1` as the compound, how does the inhibition read?
**A.** The inhibition was -28.8%.

**Q.** Which inhibition does the source give for `CC(=O)c1c(O)c2ccccc2n(C)c1=O` here?
**A.** Its inhibition is -26%.

**Q.** With `Fc1ccc(-c2cnn3c(-c4ccncc4)ccnc23)cc1` as the compound, how does the inhibition read?
**A.** Its inhibition is -51.9%.

**Q.** With `O=C(Nc1ccc(Cl)cc1)Nc1nnc(CSCc2ccccc2)s1` as the compound, how does the inhibition read?
**A.** Its inhibition is -3.9%.

**Q.** Which inhibition does the source give for `N#CCSc1n[nH]c2nc3c(c(=O)n12)C1(CCCC1)Cc1ccccc1-3` here?
**A.** Its inhibition is 16.8%.

**Q.** With `COC(=O)CC(NS(=O)(=O)c1cccs1)c1ccc2c(c1)OCO2` (centres undefined) as the compound, how does the inhibition read?
**A.** Its inhibition is -20.9%.

**Q.** Which inhibition does the source give for `CCOc1cccc(-c2cc(C(=O)Nc3ccon3)c3ccccc3n2)c1` here?
**A.** Its inhibition is -14%.

**Q.** With `CC(C)c1ccc2c(c1)c(SC(C)(C)C)c(CC(C)(C)C(=O)O)n2Cc1ccc(Cl)cc1` as the compound, how does the inhibition read?
**A.** Its inhibition is 37.3% (active).

**Q.** Which inhibition does the source give for `COc1ccc(C(=O)NCc2nnc(SCC(=O)N3CCOCC3)o2)cc1` here?
**A.** The inhibition was 37.2% (active).

**Q.** With `O=[N+]([O-])c1ccc(Cl)c(CN2CCN(c3ncccn3)CC2)c1` as the compound, how does the inhibition read?
**A.** The inhibition was -27.2%.

**Q.** For `COc1cc(/C=N/NC(=O)c2ccncc2)ccc1OC(=O)c1ccco1`, which inhibition is on record?
**A.** The inhibition was 29.2%.

**Q.** For `CC1CCc2c(c3ccccc3n2C(=O)CCl)C1` (centres undefined), which inhibition is on record?
**A.** The inhibition was 74.2% (active).

**Q.** For `Cc1ccc(S(=O)(=O)c2nnn3c2nc(N2CCCCC2)c2ccccc23)cc1`, which inhibition is on record?
**A.** The inhibition was -42.5%.

**Q.** With `CC(Sc1nnc(N)s1)C(=O)Nc1ccc(N2CCOCC2)cc1` (centres undefined) as the compound, how does the inhibition read?
**A.** The inhibition was -20.5%.

**Q.** With `O=C1CSc2ccc(S(=O)(=O)CCC(=O)NC3CCCCC3)cc2N1` as the compound, how does the inhibition read?
**A.** Its inhibition is -26.4%.

**Q.** With `COc1ccc(OCCN2CCN(C(=O)c3ccc(OC)c(OC)c3)CC2)cc1` as the compound, how does the inhibition read?
**A.** The inhibition was -11.7%.

**Q.** For `Cn1cnnc1SCc1ccc(C#N)cc1Cl`, which inhibition is on record?
**A.** The inhibition was -35.4%.

**Q.** For `O=[N+]([O-])c1cccc(OCC(O)CN2CCN(S(=O)(=O)c3cc(Cl)ccc3Cl)CC2)c1` (centres undefined), which inhibition is on record?
**A.** The inhibition was 15.6%.

**Q.** For `CCOc1ccc(/C(O)=C2/C(=O)C(=O)N(c3ncccn3)C2c2ccc(C)cc2)cc1` (centres undefined), which inhibition is on record?
**A.** Its inhibition is -0.8%.

**Q.** With `Cc1nn(C(C)(C)C)c(OC(=O)c2ccco2)c1Sc1ccccc1` as the compound, how does the inhibition read?
**A.** The inhibition was -2.8%.

**Q.** For `COc1ccc(/C=C/c2ccc3cccc(O)c3n2)cc1Br`, which inhibition is on record?
**A.** The inhibition was 6.9%.

**Q.** With `N#Cc1c(Nc2ccccc2)sc(C(=O)c2ccc(F)cc2)c1N` as the compound, how does the inhibition read?
**A.** Its inhibition is 5.2%.

**Q.** Which inhibition does the source give for `CC(CN1CCOCC1)OC(=O)c1ccccc1` (centres undefined) here?
**A.** The inhibition was -4.8%.

**Q.** Which inhibition does the source give for `Cc1ccc(S(=O)(=O)N2CCCN(S(=O)(=O)C3CCS(=O)(=O)C3)CC2)cc1` (centres undefined) here?
**A.** The inhibition was -14.1%.

**Q.** For `O=C(NC1CCCC1)c1ccc(Cl)c(S(=O)(=O)N2CCCCC2)c1`, which inhibition is on record?
**A.** The inhibition was 10.6%.

**Q.** Which inhibition does the source give for `Cn1c(=O)c2c(nc3n2CC(COc2ccccc2)O3)n(C)c1=O` (centres undefined) here?
**A.** The inhibition was -8.7%.

**Q.** With `COc1ccc2nc(N3C(=O)CNC3=S)sc2c1` as the compound, how does the inhibition read?
**A.** The inhibition was -9.5%.

**Q.** For `Cc1ccc(NC(=O)c2cc(=O)c3ccccc3o2)cc1S(=O)(=O)N1CCOCC1`, which inhibition is on record?
**A.** Its inhibition is -6.6%.

**Q.** For `COc1ccc2c(CSc3nnc(-c4cccnc4)n3-c3ccccc3F)cc(=O)oc2c1`, which inhibition is on record?
**A.** Its inhibition is -12.1%.

**Q.** Which inhibition does the source give for `COc1ccc(OCCC(=O)OCC(=O)NC(=O)NC(C)C)cc1` here?
**A.** Its inhibition is -3.2%.

**Q.** For `C[C@@H]1CC=C[C@H]2[C@H]1C(=O)N(Cc1ccccc1)[C@H]2c1ccc(-c2ccoc2)cc1F`, which inhibition is on record?
**A.** Its inhibition is -2.6%.

**Q.** With `CN(C[C@H](CC1CCCCC1)N(C[C@H](Cc1ccccc1)N(CCc1ccccc1)N=O)N=O)N=O` as the compound, how does the inhibition read?
**A.** The inhibition was -18.5%.

**Q.** Which inhibition does the source give for `COc1cc(/C=N/Nc2snc(SC)c2C#N)cc(OC)c1OC` here?
**A.** The inhibition was 68.9% (active).

**Q.** With `O=C(NNS(=O)(=O)c1ccc(F)cc1)C1CC(c2cccnc2)=NO1` (centres undefined) as the compound, how does the inhibition read?
**A.** Its inhibition is 51% (active).

**Q.** For `Cc1cc(C)c2c(N)c(C(=O)c3ccc(Cl)cc3Cl)sc2n1`, which inhibition is on record?
**A.** The inhibition was 81.7% (active).

**Q.** With `COc1cc(C2NC(=S)NC(C)=C2C(=O)Nc2ccc(C)cc2)ccc1O` (centres undefined) as the compound, how does the inhibition read?
**A.** The inhibition was -50%.
